Reference: PubChem BioAssay
“And” between values parts separate entries of the source, which are not always exact repeats. Equal values may be shown once. Results filed as inconclusive are left out. The source made the active and inactive calls.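 Rule for the calls, unless noted: active = normalized viability below 100% at a tested concentration; inactive = the rest.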

Experiments:
[1] = P. berghei load reduction in hepatocytes – cell-based, HepG2, luciferase luminescence, HepG2 viability, primary screen (AID 624349; in the data active = parasite load remaining mostly below about 12%, no sharp cut-off; inactive = mostly above about 10%;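 note: 100% = mean of DMSO negative control wells on the same plate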); conditions: P. berghei liver stage in HepG2, luciferase luminescence, concentration not given here; parasite load remaining: stronger effect = lower value; viability: measured here: HepG2 viability without parasites
[2] = viability loss in pontine glioma line – cell-based, SU-DIPG-XVII, MIPE5.0, CellTiter-Glo, qHTS, dose response (AID 1347060; cut-off not given, nearly all actives have AC50 up to about 26 µM;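 note: cells exposed to compound for 48 hours before viability readout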); conditions: CellTiter-Glo ATP luminescence
[3] = viability loss in pontine glioma line – cell-based, JHH-DIPG-1, MIPE4.0, CellTiter-Glo, qHTS, dose response (AID 1347062; cut-off not given, nearly all actives have AC50 up to about 27 µM;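 note: cells exposed to compound for two days before readout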); conditions: JHH-DIPG-1 viability, CellTiter-Glo ATP luminescence
[4] = viability loss in pontine glioma line – cell-based, SU-DIPG-XXV, MIPE5.0, CellTiter-Glo, qHTS, dose response (AID 1347065; cut-off not given, nearly all actives have AC50 up to about 26 µM;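 note: cells exposed to compound for 48 hours before ATP readout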); conditions: CellTiter-Glo ATP luminescence
[5] = JHH-DIPG-1 glioma cell viability, MIPE5.0 library, CellTiter-Glo luminescence, qHTS (AID 1347067; cut-off not given, nearly all actives have AC50 up to about 26 µM;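 note: cells exposed to compound for 48 hours before readout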); conditions: JHH-DIPG-1 glioma viability, CellTiter-Glo ATP luminescence
[6] = growth inhibition of DIPG cells – cell-based, MIPE5.0 library, qHTS (AID 1347068; cut-off not given, nearly all actives have IC50 up to about 30 µM;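 note: cells exposed to compound for 48 hours before viability readout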); conditions: SU-DIPG-XXV viability
[7] = viability loss with induced miR-34 in A549 – imaging, A549 dox-inducible miR-34, nuclei and caspase counts, primary screen (AID 1347080;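 active = compounds whose cell count with miR-34 switched on is under 0.7 times the count with it off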); conditions: A549 miR-34 inducible, Hoechst nuclei count, 48 h
[8] = MELAS cybrid and Rieske KO viability enhancers – cell-based, MELAS cybrids, Rieske KO mouse fibroblasts, CellTiter-Glo, primary screen (AID 1508586;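 active = mean z-score across replicates of 1.96 or higher in either the MELAS or the Rieske mutant cell line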;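 note: z relative to plate mean and SD of compound and empty wells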); conditions: low glucose
[9] = viability loss in pontine glioma line – cell-based, SU-DIPG-XIII, MIPE5.0, CellTiter-Glo, qHTS, dose response (AID 1347064; cut-off not given, nearly all actives have AC50 up to about 23 µM;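 note: cells exposed to compound for 48 hours before the viability read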); conditions: CellTiter-Glo ATP luminescence
[10] = compounds altering HSF1 focus formation in cells – imaging, Selleck Cancer Library (AID 1347162; in the data active = plate-normalised HSF1 focus index below about 0.46); conditions: human cells, HSF1 nuclear foci imaging, at 10 µM; SSMD: measured here: HSF1 foci SSMD mean; cell count: measured here: cell number; plate-normalised HSF1 focus index: stronger effect = lower value
[11] = drug combination growth inhibition, ovarian cancer – cell-based, oncology-focused library, rucaparib conditional, profiling panel (AID 1508598); conditions: patient-derived ovarian cancer cells, CellTiter-Glo viability, 144 h, stronger effect = lower value
[12] = viability loss in pontine glioma line – cell-based, SU-DIPG-IV, MIPE4.0, CellTiter-Glo, qHTS, dose response (AID 1347063; cut-off not given, nearly all actives have AC50 up to about 30 µM;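 note: compound exposure lasted 48 hours before the viability readout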); conditions: CellTiter-Glo ATP luminescence
[13] = stronger effect = lower value, cell number ratio, induced over uninduced
[14] = measured here: relative caspase fold change +Dox/-Dox
[15] = measured here: total cells with miR-34 induction, stronger effect = lower value
[16] = measured here: total cells without miR-34 induction
[17] = MELAS cybrid survival, CellTiter-Glo 48 h, stronger effect = higher value
[18] = Rieske KO mouse fibroblast survival, CellTiter-Glo 72 h

COc1ccc2c(c1)c(C1=C(c3c[nH]c4ccccc34)C(=O)NC1=O)cn2CCCN(C)C
0.481 and 1.22: fold change [7, 14]
93.9%: viability [1]
-0.0818: z-score [8, 18]
4580 and 4760: cell count [7, 16]
4170 and 4590: cell count [7, 15]
inactive: parasite load remaining [1] 27.6% | fold change [7, 13] 0.91 and 0.965 | z-score [8, 17] -0.592
active: AC50 [2] 20900 nM | AC50 [3] 16.6 µM | AC50 [4] 20.9 µM | AC50 [5] 20.9 µM | IC50 [6] 29.5 µM

COc1cccc2c1C(=O)c1c(O)c3c(c(O)c1C2=O)C[C@@](O)(C(=O)CO)C[C@@H]3O[C@H]1C[C@H](N)[C@H](OC2CCCCO2)[C@H](C)O1 (stereo not given in full)
active: AC50 [2] 417 nM and 332 nM | AC50 [3] 16.6 µM | AC50 [9] 2.95 µM and 833 nM | AC50 [4] 4.68 µM and 1.66 µM | AC50 [5] 2.95 µM and 2.35 µM | IC50 [6] 6.61 µM and 9.34 µM

COc1ccc(S(=O)(=O)Nc2cccnc2Nc2ccc(O)cc2)cc1
active: AC50 [2] 263 nM | AC50 [3] 0.166 µM | AC50 [9] 468 nM | AC50 [5] 0.468 µM | IC50 [6] 10.5 µM | viability ([11]; at 0.313 µM, OCI-C5x cells, with rucaparib 10 µM, 100% = cells with rucaparib alone) 58.8% | viability ([11]; at 0.313 µM, OCI-C5x cells, without rucaparib) 76.1% | viability ([11]; at 0.313 µM, OCI-P5x cells, with rucaparib 20 µM, 100% = cells with rucaparib alone) 94.4% | viability ([11]; at 0.313 µM, OCI-P5x cells, without rucaparib) 28.4% | viability ([11]; at 1.25 µM, OCI-C5x cells, with rucaparib 10 µM, 100% = cells with rucaparib alone) 50% | viability ([11]; at 1.25 µM, OCI-C5x cells, without rucaparib) 49.6% | viability ([11]; at 1.25 µM, OCI-P5x cells, with rucaparib 20 µM, 100% = cells with rucaparib alone) 72.9% | viability ([11]; at 1.25 µM, OCI-P5x cells, without rucaparib) 23% | viability ([11]; at 5 µM, OCI-C5x cells, with rucaparib 10 µM, 100% = cells with rucaparib alone) 43.3% | viability ([11]; at 5 µM, OCI-C5x cells, without rucaparib) 62% | viability ([11]; at 5 µM, OCI-P5x cells, with rucaparib 20 µM, 100% = cells with rucaparib alone) 70.9% | viability ([11]; at 5 µM, OCI-P5x cells, without rucaparib) 17.9%
0.79: fold change [7, 14]
inactive: fold change [7, 13] 1.24 | plate-normalised HSF1 focus index [10] 1.07 | z-score [8, 17] 0.679 | viability ([11]; at 0.000305 µM, OCI-C5x cells, with rucaparib 10 µM, 100% = cells with rucaparib alone) 111% | viability ([11]; at 0.000305 µM, OCI-C5x cells, without rucaparib) 122% | viability ([11]; at 0.000305 µM, OCI-P5x cells, with rucaparib 20 µM, 100% = cells with rucaparib alone) 117% | viability ([11]; at 0.000305 µM, OCI-P5x cells, without rucaparib) 128% | viability ([11]; at 0.00122 µM, OCI-C5x cells, with rucaparib 10 µM, 100% = cells with rucaparib alone) 119% | viability ([11]; at 0.00122 µM, OCI-C5x cells, without rucaparib) 133% | viability ([11]; at 0.00122 µM, OCI-P5x cells, with rucaparib 20 µM, 100% = cells with rucaparib alone) 118% | viability ([11]; at 0.00122 µM, OCI-P5x cells, without rucaparib) 119% | viability ([11]; at 0.00488 µM, OCI-C5x cells, with rucaparib 10 µM, 100% = cells with rucaparib alone) 119% | viability ([11]; at 0.00488 µM, OCI-C5x cells, without rucaparib) 133% | viability ([11]; at 0.00488 µM, OCI-P5x cells, with rucaparib 20 µM, 100% = cells with rucaparib alone) 112% | viability ([11]; at 0.00488 µM, OCI-P5x cells, without rucaparib) 121% | viability ([11]; at 0.0195 µM, OCI-C5x cells, with rucaparib 10 µM, 100% = cells with rucaparib alone) 113% | viability ([11]; at 0.0195 µM, OCI-C5x cells, without rucaparib) 128% | viability ([11]; at 0.0195 µM, OCI-P5x cells, with rucaparib 20 µM, 100% = cells with rucaparib alone) 108% | viability ([11]; at 0.0195 µM, OCI-P5x cells, without rucaparib) 122% | viability ([11]; at 0.0781 µM, OCI-C5x cells, with rucaparib 10 µM, 100% = cells with rucaparib alone) 110% | viability ([11]; at 0.0781 µM, OCI-C5x cells, without rucaparib) 134% | viability ([11]; at 0.0781 µM, OCI-P5x cells, with rucaparib 20 µM, 100% = cells with rucaparib alone) 111% | viability ([11]; at 0.0781 µM, OCI-P5x cells, without rucaparib) 111%
962: cell count [7, 16]
7150: cell count [10]
1.94: SSMD [10]
-0.295: z-score [8, 18]
1190: cell count [7, 15]

CCN(CC)CCCCNc1ncc2c(n1)N(C)C(=O)N(c1c(Cl)c(OC)cc(OC)c1Cl)C2
active: AC50 [2] 590 nM | AC50 [12] 18.7 µM | AC50 [9] 263 nM | AC50 [4] 0.372 µM | IC50 [6] 7.42 µM
